# Experimental data taken from ChEMBL document CHEMBL3988442, “University of Dundee, Small-Polar-MMV Screening Library” (2021).
# About 900 (1.7%) of roughly 53,000 compounds showed an effect of 50% or more. This is one part of a sample in which strong results are shown more often than they occur.
# Test system: Mycobacterium tuberculosis
# Assay: Cornell - Phenotypic assay to identify agents that inhibit growth of Mycobacterium tuberculosis
# Type: functional
# Design: scale not given: direction of the effect not stated beside the values
# Conditions: 10 mM as filed; unlikely as a test dose
row,Structure (SMILES),Percent Effect
1,CC(C)c1nc(CSc2nnc(C3CC3)n2CC(N)=O)no1,15.19%
2,Fc1cccc(N2CCCC3(CN(Cc4nccs4)CCO3)C2)c1.O=C(O)C(F)(F)F.O=C(O)C(F)(F)F (stereo not drawn),39.92%
3,Cc1nnc(C2CCN(c3ccc(F)cc3)CC2)o1,0.33%
4,CCc1cnc(NC(=O)NC2CCN(C3CCCC3)CC2)s1,-3.242%
5,N#Cc1ccc(NC2CCN(c3ncccn3)CC2)cc1Cl,33.47%
6,O=C(O)C(F)(F)F.O=C(O)C(F)(F)F.O=C(c1cccnc1)N1CCC[C@]2(C[C@H](Oc3ncccc3F)CO2)C1,-30.18%
7,COCCN1CC[C@]2(CN(C(=O)c3ccc[nH]3)C[C@H]2C)C1=O,14.18%
8,Cn1cc(CN2CC[C@H](O)[C@@H](n3ccc(=O)[nH]c3=O)CC2)cn1,-40.44%
9,CCc1ncc(CN[C@@H]2CCCN(C(C)=O)[C@H]2c2ccc(C)s2)cn1.Cl,15.97%
10,Cc1nc2c(c(NCc3cc4ccccc4s3)n1)CCNCC2,31.59%
11,CCc1nccn1C1CCCN(C(=O)c2cn3c(C)cccc3n2)C1 (stereo not drawn),3.072%
12,CCc1cc(N(C)CCC(O)c2ccccc2)n2nccc2n1 (stereo not drawn),-53.72%
13,COCC1c2c(cnn2C)CCN1Cc1ccsc1 (stereo not drawn),24.96%
14,COC(=O)CCCN(C)C(c1cccnc1)c1ccc(F)cc1F (stereo not drawn),105.8%
15,CCc1nccn1C1CCCN(C(=O)c2csc(COC)n2)C1 (stereo not drawn),19.86%
16,CN(C)C1COC2(CCN(Cc3ccncc3)CC2)C1 (stereo not drawn),9.126%
17,CN1CCCC1CCNC(=O)c1ccccc1-n1cc(CN)cn1 (stereo not drawn),7.916%
18,COc1cccc(/C=C/CCN2CCC(C(=O)N3CCCC3)CC2)c1,9.134%
19,COCCO[C@H]1CCN(C(=O)c2cccnc2)[C@H]1Cc1cnn(C)c1.O=C(O)C(F)(F)F,12.42%
20,COCC(=O)N1CCCC(c2nc(N(C)C)ncc2-c2ccccc2)C1 (stereo not drawn),21.17%
21,Cc1cc(C)c(C(=O)N2CCCC(C(=O)CCc3ccccc3)C2)cn1 (stereo not drawn),16%
22,CCc1cc(N(C)Cc2ccncn2)n2nccc2n1,-22.97%
23,Cc1csc(CNc2cccc(OCCN3CCCC3)c2)n1,34.79%
24,Cc1nn(C)c(Cl)c1C1CCCN1Cc1noc(C2CC2)n1 (stereo not drawn),-6.241%
25,Cc1cc2c(cc1Cl)C=CC1(CCN(CC(=O)NC3CCCC3)CC1)O2,71.56%

row,Structure (SMILES),Percent Effect
1,CC1CCN(Cc2ccccc2CNC(=O)C2CNC(=O)N2)CC1 (stereo not drawn),-0.9762%
2,Cc1cc(-c2cnc(NCc3ccc4c(c3)OCO4)nc2C(C)C)on1,24.22%
3,COc1cc(N2C[C@H]3OCC[C@H]3[C@H](C(=O)N3CCCC3)C2)ncn1,-33.02%
4,Cc1nn(C)c2nc(-c3ccccn3)nc(NCCCOC(C)C)c12,64.07%
5,COc1ccc(-c2cn([C@H](CO)CC(C)C)nn2)cn1,26.72%
6,CCN(C)C(=O)c1cc(-c2ccn(C(C)C)n2)n2ccccc12,68.36%
7,CCCOc1cc(F)ccc1NC(=O)NCc1noc(C)n1,7.548%
8,NCCc1cccc(CN2CCN(c3ccccc3)C(=O)C2)c1,-23.11%
9,CC(C)(C)c1noc(CN2CCCc3cc(OC(F)(F)F)ccc32)n1,12.22%
10,Cc1cc(C(=O)N2C[C@@H]3OCCN(CCN4CCCC4)[C@@H]3C2)c(C)o1.O=C(O)C(F)(F)F,-34.44%
11,Cc1ccccc1C(=O)N1C[C@@H](O)[C@H](N2CCOCC2)C1,51.24%
12,O=C(CC1CCN(c2cccnn2)CC1)NCCO,12.72%
13,O=C(COc1coc(CN2CCCCC2)cc1=O)c1ccccc1,-5.787%
14,CN1CCN(C(=O)CCn2ncc3ccccc32)CC(C(N)=O)C1 (stereo not drawn),40.84%
15,Cc1cs/c(=N/C(=O)c2csc(NCC(C)C)n2)[nH]1,104.8%
16,CCOc1c(Br)cc(C2C3=C(COC3=O)Nc3[nH]nc(C)c32)cc1OC (stereo not drawn),33.99%
17,CC(C)c1nc(N2CCN3CCCC3C2)c2cnn(C)c2n1 (stereo not drawn),62.47%
18,CC(C)c1cc2c(s1)NC(c1ccccn1)NC2=O (stereo not drawn),-1.811%
19,c1cnc(N2CCCC(c3csc(Nc4cnccn4)n3)C2)nc1 (stereo not drawn),29.09%
20,CCCc1cc(CNC2CCN(c3cc(C(C)C)nc(C)n3)CC2)on1,-3.278%
21,CC(C)c1cc(NC(=O)CN2CCC(N3CCNC3=O)CC2)on1,6.075%
22,CCOc1cccc2c1OCC(C(=O)NS(=O)(=O)c1ccc(Cl)s1)=C2,9.699%
23,O=C(O)C(F)(F)F.c1cncc(-c2ccc3c(c2)C2(CC3)CCN(c3nncs3)CC2)c1,85.45%
24,CN(C)[C@@H]1CN(C(=O)c2cc3cccc(F)c3[nH]2)C[C@H]1O,57.85%
25,O=C(O)C(F)(F)F.O=C(c1ncccn1)N1C[C@H]2CCC[C@@]2(COc2ccccn2)C1,-0.9925%

row,Structure (SMILES),Percent Effect
1,Cc1cccc(NC2CCN(C(=O)Nc3cc(C)on3)CC2)n1,-41.3%
2,Fc1cccc(Nc2nc(N3CCCC3)nc3c2CNCC3)c1,102.5%
3,CC(C)c1nc(-c2cc(C(=O)N3CCN(C)CC3)c3ccccn23)cs1.O=C(O)C(F)(F)F,-33.65%
4,Cc1csc(CNC(=O)N2CCN(Cc3ccco3)CC2)n1,5.266%
5,Cc1nn(C)c(N(C)C)c1CNC(C)Cc1c(F)cccc1F (stereo not drawn),29.42%
6,Cc1nn(C)c2nc(NC3CCNCC3)sc12,23.18%
7,Cc1cc(C2CCCCN2C(=O)c2cccn2C)nc2nccn12 (stereo not drawn),14.54%
8,Cc1noc(C)c1C(=O)N[C@@H]1CCC[C@@H](Oc2ccccc2)[C@@H]1O,50.47%
9,CN(C)CC1(O)CCN(C(=O)Cc2ccc(Cl)c(Cl)c2)C1 (stereo not drawn),-11.99%
10,Cc1cc(NC(=O)NCc2nccn2C)ccc1OC(C)C,35.97%
11,Cc1cc(N2CCN(C3CCOCC3)CC(C(=O)N(C)C)C2)ncn1 (stereo not drawn),3.983%
12,O=C(O)c1cc(/C=C/c2ccc3ccccc3c2)ncn1,74.73%
13,CC(C)CNc1nc(C(=O)/N=c2\[nH]nc(C(C)(C)C)s2)cs1,4.379%
14,COc1cc(-n2cc(CCO)cn2)ccc1NC(C)=O,12.75%
15,CN(C)CCN1C(=O)CCC12CCCN(C(=O)c1cccnc1)CC2.O=C(O)C(F)(F)F.O=C(O)C(F)(F)F (stereo not drawn),28.27%
16,Cc1ccc(CN2CCOC3(CCCN(c4cccc(F)c4)C3)C2)o1.O=C(O)C(F)(F)F.O=C(O)C(F)(F)F (stereo not drawn),65.05%
17,Cl.Cn1ccnc1CNC(=O)c1ccnc(C2CCNCC2)c1,-5.824%
18,C[S+]([O-])c1nncn1CC(=O)c1cccc(Cl)c1 (stereo not drawn),12.76%
19,CCOc1cccc2c1OCC(C(=O)NS(=O)(=O)c1ccc(C)s1)=C2,107.6%
20,COc1ccc(CN(C)C(=O)NCc2c(C)cc(C)nc2OC)cc1,-10.68%
21,CC(C)N(C(=O)CCc1ccco1)C1CCOCC1,2.754%
22,O=C(O)CC(O)(CC(=O)O)C(=O)O.c1ccc([C@@H]2CN(Cc3cccnc3)C[C@H]2c2cc[nH]n2)cc1,51.47%
23,O=C(Nc1ccccc1)[C@H]1C[C@@H]2CN(Cc3cccnc3)C[C@H]1O2,15.91%
24,Cc1nnc([C@@]23CCO[C@@H]2CCN(Cc2ccc4c(c2)OCO4)C3)o1,-5.266%
25,O=C(Nc1ccc(Br)cc1F)c1ccc(N2CCOCC2)nn1,-1.334%

row,Structure (SMILES),Percent Effect
1,CNc1[nH]nc(N)c1C(=O)Nc1ccccc1,-18.4%
2,NC(=O)CN1CCC(c2csc(Nc3cnccn3)n2)CC1,53.63%
3,CC(Oc1ccccc1C(F)(F)F)C(=O)NCC(N)=O (stereo not drawn),-32.94%
4,O=C(c1cc(C2CC2)on1)N1CCC(Oc2ncccc2Br)CC1,83.65%
5,COCCN(Cc1ccco1)Cc1nc(-c2ccccc2)no1,-9.832%
6,CS(=O)(=O)N1CCOCC12CCN(Cc1ccc(F)cc1)CC2.O=C(O)C(F)(F)F,10.73%
7,CC[C@@H]1N(CC2CC2)CCC[C@]12CCC(=O)N2CCOC.O=C(O)C(F)(F)F,52.28%
8,CC(=O)N1CCC(c2nccnc2-c2ccc(C(=O)O)cc2)CC1,-19.35%
9,CCN(Cc1ccncc1)CC1(O)CCN(C(=O)c2cccc(C)n2)C1 (stereo not drawn),-8.223%
10,CCCc1cnc(C)nc1N1CCC(Cn2cc(CN(C)C)nn2)CC1,18.6%
11,COc1cccc(O[C@H]2CCN(c3nc(C)cc(C)n3)CC[C@@H]2O)c1,6.067%
12,NC(=O)C1CCN(C(=O)NC2CCc3cc(F)ccc32)CC1 (stereo not drawn),-2.777%
13,O=C(O)C(F)(F)F.O=C(O)C(F)(F)F.c1csc(CN2CCC3(CC2)CCN(CC2CC2)CC3)n1,-43.47%
14,COCC(=O)NCc1ccc(-c2ncncc2C(=O)N(C)C)cc1,50.66%
15,COCc1nc2cc(NCc3scnc3C)ccc2o1,107%
16,Cc1ncsc1-c1cc(C(=O)NCCO)ccn1,0.2276%
17,CC(=O)Nc1nc(C(=O)N2CCC(Nc3cccnn3)CC2)cs1,-42.9%
18,O=C(CC1=CSC2=NCCCN12)N1CCCCCC1c1ccco1 (stereo not drawn),-8.894%
19,CC(=O)N1CCCC(c2nccnc2Nc2nc(C)cc(C)n2)C1 (stereo not drawn),-9.848%
20,Cc1ccc(-c2nnc(C(C)NCCn3cc(C)cn3)o2)cc1 (stereo not drawn),-4.1%
21,Cc1nn(CCCNC(=O)C2CCN(S(C)(=O)=O)CC2)cc1Br,34.63%
22,c1cnc(CC2COCCN(C3CCCCC3)C2)cn1 (stereo not drawn),63.08%
23,Cc1ccc(CN2CCC3(C2)C(=O)N(CC(C)C)c2ccccc23)s1 (stereo not drawn),50.09%
